Gal4-VP16 FLuc – counter-screen for ROR gamma inhibitors: Gal4-VP16 reporter | Drosophila S2 Gal4-VP16 UAS-luciferase, luminescence, 20 h | Potency, µM (titrated, usually from 53.6 µM), without a hit: top-dose activity, negative = inhibition, actives largely listed as inhibitors | 310,000 tested, 3.5% active;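 further: Gal4-VP16 expression switched on by copper sulfate through the metallothionein promoter; potency means the concentration at half of the fitted maximal effect; nearly all actives have a fitted effect of over 50% in size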
DT40 TDP1 no CPT – qHTS for Inhibitors of human tyrosyl-DNA phosphodiesterase 1 (TDP1): qHTS in cells in absence of CPT | 420,000 tested, 15% active | Potency, µM (series often up to 46.2 µM), inactives show at the top dose activity change, negative = growth inhibition, most hits filed as inhibitors | DT40 Tdp1-/- hTDP1 cells, no CPT, ATP luminescence, 48 h; further: potency means the concentration at half of the fitted maximal effect; nearly all actives have a fitted effect of over 55% in size
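Cells were dispensed at 400 per well, compounds added by pin tool, plates incubated ≥48 hr at 37 °C, then CellTiter-Glo added for 30 min at room temperature before luminescence reading. Line: DT40 Tdp1-/- complemented with hTDP1; camptothecin omitted.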
RORgamma inh – inhibitors of mouse ROR gamma transcriptional activity. Drosophila S2 Gal4-RORgamma UAS-luciferase reporter, 20 h. Potency, µM (titrated, usually from 53.6 µM), inactives show at the highest dose activity change, negative = inhibition, hits mostly inhibitors. 310,000 tested, 5.4% active. AID 2551; further: potency means the concentration at half of the fitted maximal effect; nearly all actives have a fitted effect of over 60% in size
Target sequence (P51450 whole entry, looked up, the tested form may be a part): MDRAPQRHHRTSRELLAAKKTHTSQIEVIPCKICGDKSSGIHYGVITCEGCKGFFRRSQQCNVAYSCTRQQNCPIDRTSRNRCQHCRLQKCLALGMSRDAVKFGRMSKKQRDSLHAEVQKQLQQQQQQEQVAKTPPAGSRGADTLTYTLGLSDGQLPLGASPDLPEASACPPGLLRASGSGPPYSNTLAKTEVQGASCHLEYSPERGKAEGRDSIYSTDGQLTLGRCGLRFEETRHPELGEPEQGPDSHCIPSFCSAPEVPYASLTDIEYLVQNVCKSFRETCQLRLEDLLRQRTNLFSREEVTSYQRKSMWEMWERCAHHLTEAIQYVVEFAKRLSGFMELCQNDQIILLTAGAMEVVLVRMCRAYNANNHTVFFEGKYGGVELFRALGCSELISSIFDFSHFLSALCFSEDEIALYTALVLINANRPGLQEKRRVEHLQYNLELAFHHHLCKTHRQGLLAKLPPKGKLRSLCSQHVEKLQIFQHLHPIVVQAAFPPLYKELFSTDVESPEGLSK
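In this cell-based reporter format, copper sulfate (700 uM final) drives Gal4–ROR gamma fusion expression from a metallothionein promoter in Drosophila Schneider cells; compounds preincubated 1 hr, reporter read after 20 hr at ambient temperature.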
LDHA inh – blocks human lactate dehydrogenase A. P00338. AID 1347041. activity change, % (values are at about 110 or 230 µM). 480,000 tested, 0.15% active. purified LDHA, NADH/diaphorase-resazurin fluorescence; active compounds read low; in the data active means activity change below about -30%; inconclusive means mostly about -25% to -30%;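 further: plate controls were DMSO wells for no effect and wells without enzyme for full effect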
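Human LDH5 at 2 nM final in Tris HCl pH 7.4 with 0.06 mM NADH and 0.2 mM pyruvate, reacted 5 minutes at room temperature. Remaining NADH coupled via diaphorase/resazurin; resorufin fluorescence read at 0 and 20 minutes, normalized to enzyme-free and DMSO wells.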
DT40 TDP1 CPT – growth inhibition of DT40 Tdp1-/-;hTDP1 cells with camptothecin (screen for TDP1 inhibitors); chicken DT40 Tdp1-/-;hTDP1 cells + 20 nM CPT, ATP luminescence, 48 h; Potency, µM (top dose mostly 46.2 µM), for inactives: at the highest dose activity change, negative = growth inhibition, hits mostly inhibitors; 420,000 tested, 12% active; further: potency means the concentration at half of the fitted maximal effect; nearly all actives have a fitted effect of over 55% in size
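Chicken DT40 Tdp1-/- cells stably complemented with human TDP1 were seeded at 400 cells/well in medium containing 20 nM camptothecin, exposed to pin-transferred compounds, and grown at 37 °C for at least 48 hr. Viability was read as ATP luminescence.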
IL1B secr inh – inhibitors of inflammasome signaling (IL-1 beta secretion); 360,000 tested, 4.7% active; activity change, % at 57.5 µM; AID 743279; THP-1 LPS/ATP IL-1B secretion, AlphaLISA, 16 h; active compounds read low; in the data active means activity change below about -50%; inconclusive means mostly about -30% to -49%
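THP-1 cells pretreated 1 hr with compounds (up to 57.5 uM final), then stimulated with LPS (250 ng/mL final) plus ATP (1.25 mM final); secreted IL-1B measured by AlphaLISA after 16 hr, decreased signal indicating inhibition.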
Active calls of the source: *; u = inconclusive; x = no result shown. The list is not random: actives were taken first. Their share in the collection is about 18%. Unless noted, the call rests on the fitted dose curve; in most records, active means well fitted curve in the direction sought with a large enough effect; inconclusive means small, poorly fitted or top-dose-only effect, or another doubt; inactive means no such curve, though single readings can be large; an effect the other way counts as inactive or inconclusive. Unless noted, on the % scale 0 is the no-effect control and ±100 the full control effect.

SMILES	Gal4-VP16 FLuc	DT40 TDP1 no CPT	RORgamma inh	LDHA inh	DT40 TDP1 CPT	IL1B secr inh
CCC(=O)N1CCC2(CC1)Oc1ccc(Cl)cc1C(=O)C21CC(c2ccc(Cl)cc2)=NO1 (stereo unspecified)	0%	13µM*	22%	-1	u	u
O=C(CCN(Cc1ccco1)C1CCCC1)Nc1ccccc1	x	x	x	8	x	x
Cc1nonc1NC(=O)CSc1nc(C2CCCCC2)nc2ccccc12	u	23µM*	u	-1	29µM*	-74*
Oc1ccccc1N1CCN(c2ncnc3scc(-c4ccccc4)c23)CC1	-3%	23µM*	90%	1	u	u
Cc1cccc(NC(=O)C(Cc2ccccc2)n2cccc2)c1C (stereo unspecified)	x	15µM*	x	-7	16µM*	x
Cc1ccc2oc(=O)n(CCNC(=O)Nc3ccc(C)c(F)c3)c2c1	x	23µM*	x	-13	u	x
CCc1ccc2oc(-c3ccc(NC(=O)c4ccc([N+](=O)[O-])o4)cc3)nc2c1	x	x	x	4	x	x
Cc1cnc(C(=O)NCC(O)c2ccccc2C(F)(F)F)cn1 (stereo unspecified)	x	x	x	-1	x	x
Cc1ccc(N(C)S(=O)(=O)c2cccc(C(=O)NCC(c3ccco3)N3CCCC3)c2)cc1 (stereo unspecified)	x	u	x	-6	u	u
Cn1c(=O)c2c(SCC(=O)N3CCCc4ccccc43)nc(CC(C)(C)C)nc2n(C)c1=O	7%	u	-7%	-5	u	19
O=C(Oc1cccc2cccnc12)c1ccc(N2C(=O)C3C4CCC(C4)C3C2=O)cc1 (stereo unspecified)	5µM*	1µM*	2.8µM*	5	0.52µM*	-95*
CCc1cc(=O)oc2cc(OCC(=O)N(C)C)ccc12	x	x	x	-12	x	x
O=C(OCC(=O)N1CCN(c2ccccc2)CC1)c1cccc(Cl)c1	-16%	-14%	-18%	-4	-11%	0
CCn1c(SCC(=O)N(C)Cc2ccc(-c3ccc(Cl)cc3)o2)nnc1C1CC1	x	x	x	5	x	x
CCOc1ccc(CNC(=O)c2ncoc2-c2cccc(Cl)c2)cc1OC	x	x	x	-10	x	x
O=C1Nc2cc(C(=O)NCCCN3CCOCC3)ccc2S/C1=C/c1ccccc1F	-24%	u	-31%	-9	u	-25
COc1cc(OC)cc(-c2c(-c3cccs3)c3cc(-c4cc(OC)c(OC)c(OC)c4)ccc3n2C)c1	x	-52%	x	-6	u	-17
COc1cccc(C2=Cc3ccc(F)cc3C(CC(C)=O)N2c2ccc(-c3cncnc3)cc2)c1 (stereo unspecified)	x	16µM*	x	21	13µM*	15
Nc1nc(Nc2ccc(F)cc2)sc1C(=O)c1ccc(Cl)cc1	x	x	x	-7	x	x
c1ccc(C[C@H]2CN=C(Nc3ccccc3)N2CC2CCC2)cc1	x	u	x	-3	u	-9
CCOC(=O)c1c(C)n(C)c2ccc(OCC(O)CN3CCCCCC3)cc12 (stereo unspecified)	-9%	u	-35%	0	u	-28
COCCNC(=S)Nc1ccccn1	u	15%	18µM*	-1	6%	-8
Cc1ccc(Nc2nnc(-c3ccc(N4CCOCC4)c([N+](=O)[O-])c3)c3ccccc23)cc1	1%	10µM*	0%	-4	12µM*	0
CCOC(=O)CSC1=C(C#N)C(c2ccc(C)s2)CC(=O)N1 (stereo unspecified)	-7%	3.3µM*	3%	0	5.2µM*	-18
COc1ccc(CC(=O)OCCCC(=O)c2ccc(F)cc2)cc1	x	x	x	3	x	x
SMILES	Gal4-VP16 FLuc	DT40 TDP1 no CPT	RORgamma inh	LDHA inh	DT40 TDP1 CPT	IL1B secr inh
O=C(Cc1ccccc1F)NC1CC2CC1C1CCCC21 (stereo unspecified)	x	x	x	2	x	x
COc1cc(C(=O)Nc2ccc(-c3cc(C(F)(F)F)nn3-c3ccccc3)cc2)cc(OC)c1OC	x	15µM*	x	-4	16µM*	x
Cc1ccc(-c2nc3ccccc3s2)cc1NC(=O)c1ccccc1C	x	x	x	8	x	x
Cc1cccc(-n2c(N)c(-c3nc4ccccc4n3C)c3nc4ccccc4nc32)c1	5µM*	u	2.8µM*	-11	u	19
O=C1CC(c2cc(F)ccc2F)c2cc3c(cc2N1)CCC3 (stereo unspecified)	-12%	3.7µM*	14%	-5	2.6µM*	57
Cc1nc(C(=O)N2CCCC(N3CCN(c4ccccc4C)CC3)C2)cs1 (stereo unspecified)	-10%	u	3%	1	15µM*	4
COc1cc2c(c(OC)c1OC)-c1ccc(SC)c(=O)cc1C(NC(=O)C(F)(F)F)CC2 (stereo unspecified)	x	0.018µM*	x	-15	0.092µM*	45
COc1ccc(S(=O)(=O)N2CCc3ccccc32)cc1[N+](=O)[O-]	6%	u	13%	-1	23µM*	-2
O=c1cc(CN2CCCCC2)nc2nc(-c3ccccc3)[nH]n12	x	x	x	4	x	x
CO[C@@H]1[C@@H](O[C@@H]2O[C@H](C)[C@@H](O[C@H]3C[C@@](C)(O)[C@@H](OC(=O)CC(C)C)[C@H](C)O3)[C@H](N(C)C)[C@H]2O)[C@@H](CC=O)C[C@@H](C)[C@@H](O)/C=C/C=C/C[C@@H](C)OC(=O)C[C@H]1O	x	6µM*	x	x	6.7µM*	x
Cc1cc(Cl)ccc1NC(=O)CCS(=O)(=O)c1ccc2c(c1)CC(C)N2C(=O)C1CC1 (stereo unspecified)	x	u	x	1	12µM*	x
Cc1c(C(=O)O)c(O)cc2c1C(=O)c1c(O)c([C@@H]3O[C@H](CO)[C@@H](O)[C@H](O)[C@H]3O)c(O)c(O)c1C2=O	x	u	x	12	u	-3
CC1CCC(NC(=O)C2(c3ccccc3)CC2)CC1 (stereo unspecified)	x	x	x	-7	x	x
COc1cccc(C(=O)COC(=O)C2C3CC4C(OC(=O)C42)C3Br)c1 (stereo unspecified)	x	x	x	14	x	x
C=CCn1c(SCC(=O)c2c(N)n(C)c(=O)n(C)c2=O)nc2sc(C)c(C)c2c1=O	-11%	u	24%	-3	-16%	0
CCOC(=O)c1ccc2c(c1)nc(SCc1cn3ccsc3n1)n2CC	u	16µM*	u	1	u	u
CC(C)CC(=O)Nc1ccc(C(=O)CN2C(=O)NC3(CCOc4ccccc43)C2=O)cc1 (stereo unspecified)	x	-95%	x	-2	18µM*	12
O=C1/C(=C\c2ccc(Cl)c(Cl)c2)CN(C(=O)CCN2CCOCC2)C/C1=C/c1ccc(Cl)c(Cl)c1	x	0.82µM*	x	-5	0.58µM*	-101*

Screening data (PubChem)
